Test results: PubChem BioAssay AID1159580 (chemical genetic matrix, 2015)
Screen size: about 5,500 compounds; about 2,000 (36%) were called active. Not shown: some 18% with an inconclusive outcome. Cut-off read from the data, not from the text of the source: active = normalized growth mostly below about 0.91 (no sharp cut-off); inconclusive = no clear call, values can overlap the other calls; inactive = mostly above about 0.92. The list shows a part of the results.

Experiment: chemical genetic growth profiling, strain panel (AID 1159580);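 note: tested at 20 µM; growth read once vehicle control cultures reached saturation at 30 °C; 1 = growth at the plate median or of vehicle wells; lower values mean less growth of the strain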
Settings: S. cerevisiae deletion strains, growth OD

Measured: normalized growth

CCCc1cc(OC)c2c(c1)OCO2
inactive: locus YAL021C, strain ccr4, hits give low values 1.04 | locus YAL026C, strain drs2, hits give low values 0.988 | locus YAL030W, strain snc1, hits give low values 0.999 | locus YBL061C, strain skt5, hits give low values 0.993 | locus YBR009C, strain hhf1, hits give low values 0.988 | locus YBR023C, strain chs3, hits give low values 0.991 | locus YBR171W, strain sec66, hits give low values 0.973 | locus YBR231C, strain swc5, hits give low values 1.01 | locus YBR279W, strain paf1, hits give low values 1 | locus YCL011C, strain gbp2, hits give low values 0.999 | locus YCL016C, strain dcc1, hits give low values 0.98 | locus YCL069W, strain vba3, hits give low values 0.996 | locus YCR088W, strain abp1, hits give low values 0.985 | locus YDL005C, strain med2, hits give low values 0.975 | locus YDL040C, strain nat1, hits give low values 0.978 | locus YDR001C, strain nth1, hits give low values 0.987 | locus YDR069C, strain doa4, hits give low values 0.994 | locus YDR137W, strain rgp1, hits give low values 0.94 | locus YDR159W, strain sac3, hits give low values 0.943 | locus YDR195W, strain ref2 0.974 | locus YDR297W, strain sur2, hits give low values 0.995 | locus YDR334W, strain swr1, hits give low values 1.01 | locus YDR335W, strain msn5, hits give low values 0.988 | locus YDR392W, strain spt3, hits give low values 0.952 | locus YEL003W, strain gim4, hits give low values 0.994 | locus YEL037C, strain rad23, hits give low values 0.998 | locus YEL061C, strain CIN8 (second series), hits give low values 0.979 | locus YER015W, strain faa2, hits give low values 0.989 | locus YER016W, strain bim1, hits give low values 0.977 | locus YER111C, strain swi4, hits give low values 0.976 | locus YER155C, strain BEM2 (second series), hits give low values 0.928 | locus YFR010W, strain ubp6, hits give low values 0.999 | locus YGL167C, strain pmr1, hits give low values 0.983 | locus YGL173C, strain kem1, hits give low values 0.987 | locus YGL227W, strain vid30, hits give low values 0.974 | locus YGL240W, strain doc1, hits give low values 1 | locus YGL253W, strain hxk2, hits give low values 0.995 | locus YHR013C, strain ard1, hits give low values 1.11 | locus YHR027C, strain rpn1, hits give low values 0.982 | locus YHR030C, strain SLT2, hits give low values 0.944 | locus YHR079C, strain IRE1, hits give low values 0.946 | locus YHR142W, strain chs7, hits give low values 0.974 | locus YJL092W, strain hpr5, hits give low values 0.985 | locus YJL095W, strain BCK1 (second series), hits give low values 1 | locus YJL095W, strain BCK1, hits give low values 1.02 | locus YJL115W, strain asf1, hits give low values 0.98 | locus YJL129C, strain trk1, hits give low values 0.992 | locus YJL154C, strain vps35, hits give low values 0.994 | locus YJL164C, strain tpk1, hits give low values 1 | locus YJL166W, strain qcr8, hits give low values 0.985 | locus YJL187C, strain SWE1, hits give low values 1 | locus YJR066W, strain TOR1, hits give low values 0.937 | locus YKL160W, strain elf1, hits give low values 0.983 | locus YKR026C, strain gcn3, hits give low values 0.971 | locus YKR091W, strain srl3, hits give low values 0.984 | locus YLL001W, strain dnm1, hits give low values 0.999 | locus YLL026W, hits give low values 0.992 | locus YLL041C, strain sdh2, hits give low values 0.997 | locus YLR027C, strain aat2, hits give low values 0.984 | locus YLR113W, strain HOG1, hits give low values 1.04 | locus YLR221C, strain rsa3, hits give low values 0.989 | locus YLR258W, strain gsy2, hits give low values 0.998 | locus YLR262C, strain YPT6 (second series), hits give low values 0.927 | locus YLR320W, strain mms22, hits give low values 1 | locus YLR342W, strain FKS1, hits give low values 0.977 | locus YLR357W, strain rsc2, hits give low values 0.974 | locus YLR370C, strain arc18, hits give low values 0.984 | locus YLR384C, strain iki3, hits give low values 0.995 | locus YML120C, strain ndi1, hits give low values 0.987 | locus YMR058W, strain fet3, hits give low values 1.02 | locus YMR125W, strain sto1, hits give low values 0.971 | locus YMR129W, hits give low values 0.975 | locus YMR205C, strain PFK2, hits give low values 0.98 | locus YMR231W, strain pep5, hits give low values 1 | locus YNL071W, strain lat1, hits give low values 0.998 | locus YNL183C, strain NPR1, hits give low values 1.01 | locus YNL209W, strain ssb2, hits give low values 0.967 | locus YNL248C, strain rpa49, hits give low values 0.989 | locus YNL322C, strain KRE1 (second series), hits give low values 0.976 | locus YNR049C, strain mso1, hits give low values 0.992 | locus YOR001W, strain rrp6, hits give low values 0.999 | locus YOR070C, strain gyp1, hits give low values 0.997 | locus YOR080W, strain dia2, hits give low values 0.966 | locus YOR083W, strain WHI5, hits give low values 0.938 | locus YOR106W, strain vam3, hits give low values 0.976 | locus YOR231W, strain MKK1, hits give low values 0.957 | locus YOR265W, strain rbl2, hits give low values 0.981 | locus YOR270C, strain vph1, hits give low values 1 | locus YOR290C, strain snf2, hits give low values 0.995 | locus YPL051W, strain arl3, hits give low values 0.991 | locus YPL078C, strain atp4, hits give low values 0.981 | locus YPL106C, strain sse1, hits give low values 0.976 | locus YPL240C, strain hsp82, hits give low values 0.974 | locus YPL256C, strain CLN2, hits give low values 0.953
